Consider 50 sequences from the supplement of paper PMC10338343.

The subject of assay [1] is MILI (PIWIL2) piRISC loaded with L1MC piRNA (26 nt). Briefly: pre-steady-state target cleavage rate (min^-1); guide: L1MC piRNA 5'p-UAACUAAAUACUAUGCAAGCUGUAGG; higher = faster piRNA-guided slicing of the target. A digest of the protocol: (§1)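 Sequencing of uncleaved targets, normalised to depth and to weakly complementary targets, was the readout of this Cleave-'n-Seq assay. A transcribed, DNA-blocked target RNA library (0.1 nM) was mixed with 1 nM active affinity-purified piRISC carrying one synthetic guide, with or without 500 nM GTSF1 partner protein, in HEPES–potassium acetate buffer at 33 °C for 0–8 or 0–960 min. Three trials were pooled, k3 was capped at 0.0001 min^-1, and a burst-and-steady-state fit gave the pre-steady-state cleavage rate.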

Assay [2] deals with EfPiwi piRISC loaded with L1MC piRNA (26 nt). In words: pre-steady-state target cleavage rate (min^-1); auxiliary factor: 500 nM Ephydatia muelleri Gtsf1; guide: L1MC piRNA 5'p-UAACUAAAUACUAUGCAAGCUGUAGG; MIWI and MILI are mouse PIWI proteins and EfPiwi is from a freshwater sponge; tags in brackets are library labels; higher = faster piRNA-guided slicing of the target. A digest of the protocol:
as §1

Setting [3] is: auxiliary factor: 500 nM mouse GTSF1.
Where [4] appears, read: auxiliary factor: none (no GTSF1).

± gives the standard deviation.

With UCCUGCUACAGCUAGCAUAGUUUUUAGUUA, the “pre-steady-state target cleavage rate” value came to 0.0836 ± 0.014 in assay [1] (setting [3]), 0.00345 ± 0.0024 in assay [1] (setting [4]) and 0.00472 ± 0.0016 in assay [2].
As to UCCUGGAUGAGCUAGCAUAGUAUUUAGUAA, the results for the “pre-steady-state target cleavage rate” value in assay [1] (setting [3]), in assay [1] (setting [4]) and in assay [2] were 0.168 ± 0.021, 0.00735 ± 0.0023 and 0.00419 ± 0.0024, respectively.
In the same order, the values of UCCUGCUACAGCUUGGAUAGUAUUUAGUAA are 0.214 ± 0.032, 0.00334 ± 0.0025 and 0.00465 ± 0.0017.
In the same order, the values of UCCUGGUGCAGCUUGCAUAGUAUUUAGUUA are 0.287 ± 0.017, 0.0103 ± 0.0029 and 0.0864 ± 0.018.
The corresponding values for UCCUGGAUCAGCAUGCAUUGUAUUUAGUUA are 0.15 ± 0.014, 0.00792 ± 0.0027 and 0.00421 ± 0.0021.
Consider UCCUCCUACAGCUAGCAUAGUAUAUAGUUA, for which the “pre-steady-state target cleavage rate” value in assay [1] (setting [3]) came out at 0.192 ± 0.03; in assay [1] (setting [4]), 0.00339 ± 0.0026; in assay [2], 0.00495 ± 0.0026.
In the same order, the values of UCCUGGAUGAGCUUGCAUAGUAUUUAGUGUA are 0.261 ± 0.041, 0.00591 ± 0.0031 and 0.00866 ± 0.0031.
In the same order, the values of UCCUGCUACAGCUUGCAUGGUAUUUAGUUA are 0.334 ± 0.018, 0.0121 ± 0.0029 and 0.0201 ± 0.0061.
As for UCCUCGUACAGCUUGGAUAGUAUUUAGUUA, the entries for the “pre-steady-state target cleavage rate” value in assay [1] (setting [3]), in assay [1] (setting [4]) and in assay [2] were 0.265 ± 0.012, 0.00962 ± 0.0023 and 0.0441 ± 0.0092, respectively.
In the same order, the values of UCCUCCUACAGCUUGCGUAGUAUUUAGUUA are 0.28 ± 0.015, 0.0113 ± 0.003 and 0.031 ± 0.011.
The corresponding values for UCCUGCUACAGCUUGGAAAGUAUUUAGUUA are 0.138 ± 0.012, 0.00897 ± 0.0022 and 0.0208 ± 0.0042.
In the same order, the values of UCCUGGAUGAGCUUGCAUAGUAUCUUAGUUA are 0.148 ± 0.017, 0.00732 ± 0.0024 and 0.0147 ± 0.005.
Consider UCCUGGAUGUGCAUUGCAUAGUAUUUAGUUA, for which the “pre-steady-state target cleavage rate” value in assay [1] (setting [3]) is 0.182 ± 0.023; in assay [1] (setting [4]), 0.0119 ± 0.0039; in assay [2] it was 0.0129 ± 0.0042.
In the same order, the values of UCCUGGAACAGCUUGCAUAGUAUUUGGUUA are 0.221 ± 0.026, 0.00881 ± 0.0026 and 0.00496 ± 0.002.
Consider UCCUGGAUCAGCAAGCAUAGUAUUUAGUUA, for which the “pre-steady-state target cleavage rate” value is 0.231 ± 0.021 in assay [1] (setting [3]), 0.00449 ± 0.0021 in assay [1] (setting [4]) and 0.0107 ± 0.0038 in assay [2].
For the sequence UCCUCCUUCAGCUUGCAUAGUAAUUAGUUA, the “pre-steady-state target cleavage rate” value came out at 0.211 ± 0.021 in assay [1] (setting [3]), 0.00503 ± 0.002 in assay [1] (setting [4]) and 0.0731 ± 0.025 in assay [2].
The corresponding values for UCCUGGUACAGCUUGCAUAGUAUUUAGAUUA are 0.131 ± 0.04, 0.00728 ± 0.0036 and 0.00491 ± 0.0025.
Regarding UCCUGCUACAGCUUGCAUAGUUAUUUAGUUA, the results for the “pre-steady-state target cleavage rate” value in assay [1] (setting [3]), in assay [1] (setting [4]) and in assay [2] were 0.0195 ± 0.0087, 0.00428 ± 0.0024 and 0.00578 ± 0.0032, respectively.
The corresponding values for UCCUCCUACAGCUACCAUAGUAUUUAGUUA are 0.2 ± 0.021, 0.00448 ± 0.0023 and 0.00393 ± 0.0021.
The corresponding values for UCCUGGAUCAGCUUACAUAGUAUUUAGUUA are 0.249 ± 0.014, 0.00805 ± 0.0023 and 0.175 ± 0.039.
In the same order, the values of UCCUGGAACAGCUUCAUAGUAUUUAGUUA are 0.252 ± 0.015, 0.00361 ± 0.0026 and 0.0107 ± 0.0034.
As for “UCCUGCUACAGCUUGCAUAGUAUUUAGUUA [g2:g25:cont:t1A]”, the results for the “pre-steady-state target cleavage rate” value in assay [1] (setting [3]), in assay [1] (setting [4]) and in assay [2] were 0.282 ± 0.019, 0.0105 ± 0.003 and 0.0357 ± 0.011, respectively.
In the same order, the values of UCCUGGAUGAGCUUGCAUAGUAUUUAGAUA are 0.135 ± 0.031, 0.00291 ± 0.0024 and 0.00326 ± 0.0019.
In the same order, the values of UCCUGGAUCAGGUUGCUUAGUAUUUAGUUA are 0.189 ± 0.011, 0.00878 ± 0.0023 and 0.00555 ± 0.0024.
The corresponding values for UCCUGCUACAGCUUACAUAGUAUUUAGUUA are 0.274 ± 0.026, 0.00609 ± 0.0025 and 0.0151 ± 0.0038.
Regarding UCCUGGAUGUCCUCGCAUAGUAUUUAGUUA, the “pre-steady-state target cleavage rate” value was 0.0711 ± 0.01 in assay [1] (setting [3]), 0.00777 ± 0.0022 in assay [1] (setting [4]) and 0.00388 ± 0.0033 in assay [2].
The corresponding values for UCCUGGAUGUGCUUGCAUAGUAUUGUAGUUA are 0.0838 ± 0.018, 0.0048 ± 0.0032 and 0.00579 ± 0.0041.
On to UCCUCCUACAGGUUGCAUACUAUUUAGUUA, for which the entries for the “pre-steady-state target cleavage rate” value in assay [1] (setting [3]), in assay [1] (setting [4]) and in assay [2] were 0.0492 ± 0.009, 0.00246 ± 0.0023 and 0.00612 ± 0.0018, respectively.
As to UCCUCGUAGAGCUUGCAUAGUAUUUAGUUA, the results for the “pre-steady-state target cleavage rate” value in assay [1] (setting [3]), in assay [1] (setting [4]) and in assay [2] were 0.266 ± 0.012, 0.00554 ± 0.0023 and 0.0385 ± 0.0086, respectively.
In the same order, the values of UCCUGGAUCAGCUUGCAUAGUAUCUUAGUUA are 0.234 ± 0.021, 0.00648 ± 0.0025 and 0.0248 ± 0.0072.
The corresponding values for UCCUGCAACAGCUUGCAUACUAUUUAGUUA are 0.083 ± 0.011, 0.00386 ± 0.002 and 0.0112 ± 0.0029.
In the same order, the values of UCCUGGAUGAGCUAUGCAUAGUAUUUAGUUA are 0.202 ± 0.013, 0.0126 ± 0.0025 and 0.0256 ± 0.0076.
On to UCCUGGUACACGCUUGCAUAGUAUUUAGUUA, for which the “pre-steady-state target cleavage rate” value was determined as 0.167 ± 0.046 in assay [1] (setting [3]), 0.0158 ± 0.0071 in assay [1] (setting [4]) and 0.00613 ± 0.0031 in assay [2].
In the same order, the values of UCCUGGAACUGCUUGCAUAGUAAUUAGUUA are 0.159 ± 0.012, 0.00625 ± 0.0021 and 0.0039 ± 0.0028.
The corresponding values for UCCUGGAACAGCUUGCAUAGUAGUUUAGUUA are 0.175 ± 0.013, 0.00337 ± 0.0031 and 0.0047 ± 0.0024.
In the same order, the values of UCCUGGAUGAGCUUGCAUAGUAUUUCAGUUA are 0.207 ± 0.048, 0.00415 ± 0.0028 and 0.00264 ± 0.0023.
For UCCUGGUACAGCUUUGCAUAGUAUUUAGUUA, the results for the “pre-steady-state target cleavage rate” value in assay [1] (setting [3]), in assay [1] (setting [4]) and in assay [2] were 0.185 ± 0.018, 0.0164 ± 0.0048 and 0.00974 ± 0.0035, respectively.
The corresponding values for UCCUGGAUCAGUUGCAUAGUAUUUAGUUA are 0.257 ± 0.016, 0.00796 ± 0.002 and 0.0258 ± 0.0051.
In the same order, the values of UCCUGGUUCAGCUUGCAUAGUAUUAAGUUA are 0.186 ± 0.029, 0.00855 ± 0.0027 and 0.00579 ± 0.0021.
Consider “UCCUGGAUGUCGAAGCAUAGUAUUUAGUUA [g2:g16:cont:t1A]”, for which the “pre-steady-state target cleavage rate” value was found to be 0.0359 ± 0.0067 in assay [1] (setting [3]), 0.00487 ± 0.0016 in assay [1] (setting [4]) and 0.00352 ± 0.002 in assay [2].
In the same order, the values of UCCUGGAACAGCUUGCAUAGUAUUUAGUCA are 0.224 ± 0.024, 0.00732 ± 0.0022 and 0.0042 ± 0.0024.
Consider UCCUGGAUGAGCUUGCAUAGUAUUUGAGUUA, for which the entries for the “pre-steady-state target cleavage rate” value in assay [1] (setting [3]), in assay [1] (setting [4]) and in assay [2] were 0.307 ± 0.051, 0.00461 ± 0.0029 and 0.00491 ± 0.0024, respectively.
The corresponding values for UCCUGGAUCAGCUUGCAUACUAUUUAGUUA are 0.0716 ± 0.011, 0.0037 ± 0.0021 and 0.0114 ± 0.0021.
In the same order, the values of UCCUGGAACUGCUUGCUUAGUAUUUAGUUA are 0.206 ± 0.019, 0.0116 ± 0.0026 and 0.00646 ± 0.0033.
In the same order, the values of UCCUCCAUGAGCUUGCAUAGUAUUUAGUAA are 0.169 ± 0.018, 0.00406 ± 0.0021 and 0.00588 ± 0.0024.
On to UCCUGGAUCAGCUUGCAUCGUAUUUAGUUA, for which the “pre-steady-state target cleavage rate” value turned out to be 0.0942 ± 0.012 in assay [1] (setting [3]), 0.00789 ± 0.0027 in assay [1] (setting [4]) and 0.00918 ± 0.0028 in assay [2].
In the same order, the values of UCCUGCUACACGAUGCAUAGUAUUUAGUUA are 0.241 ± 0.022, 0.00624 ± 0.0023 and 0.00905 ± 0.0024.
The corresponding values for UCCUGGAUGAGCUUGCAUAGUAUUUUGUUA are 0.204 ± 0.04, 0.00454 ± 0.0024 and 0.00491 ± 0.0017.
On to UCCUGGUACAGCUUGCGUAGUAUUUAGUUA, for which the “pre-steady-state target cleavage rate” value worked out at 0.219 ± 0.021 in assay [1] (setting [3]), 0.014 ± 0.004 in assay [1] (setting [4]) and 0.0273 ± 0.0095 in assay [2].
In the same order, the values of “UCCUGGAUGUGCUUGCAUAGUAUUUAGUUC [g2:g20:cont:t1C]” are 0.12 ± 0.013, 0.00589 ± 0.0026 and 0.0175 ± 0.0048.
